# Test results taken from the supplement of paper PMC13380429.
# Assays:
# [1] = system: Vero E6 infected with SARS-CoV-2; test: morphology score (similarity to uninfected cells); higher = more like uninfected cells; details: 24 h
# [2] = system: Vero E6 infected with SARS-CoV-2; test: SARS-CoV-2 infection rate relative to infected DMSO; higher = more infection, active = 60 or less; details: 24 h
Compound,morphology score [1],SARS-CoV-2 infection rate [2]
CC(/C=C/C(=O)NO)=C\[C@@H](C)C(=O)c1ccc(N(C)C)cc1 [trichostatin-a] (0.833333 µM),-0.0945,108% (inactive)
CC[N+](C)(CC)CCOC(=O)C(O)(c1ccccc1)C1CCCCC1 (stereo not given) [oxyphenonium] (10 µM),0.00163,102% (inactive)
CC(C)C(=O)OC[C@H]1O[C@@H](n2ccc(N)nc2=O)[C@](C)(F)[C@@H]1OC(=O)C(C)C [mericitabine] (10 µM),0.0222,102% (inactive)
Nc1ccn([C@H]2C[C@H](O)[C@@H](CO)O2)c(=O)n1 [torcitabine] (10 µM),-0.00729,108% (inactive)
NC1(c2ccc(-c3nc4ccn5c(=O)[nH]nc5c4cc3-c3ccccc3)cc2)CCC1 (0.833333 µM),0.255,106% (inactive)
COc1cc(NC(=O)c2ccc(-c3ccc(Cl)cc3)o2)cc(OC)c1 (10 µM),0.0298,112% (inactive)
Clc1ccc2c(NCCNc3ccnc4cc(Cl)ccc34)ccnc2c1 (10 µM),0.0758,108% (inactive)
C=C1c2cccc(O)c2C(=O)C2=C(O)[C@]3(O)C(=O)C(C(N)=O)=C(O)[C@@H](N(C)C)[C@@H]3[C@@H](O)[C@H]12 [methacycline] (0.833333 µM),0.0945,103% (inactive)
COc1ccc(-c2ccc3c(N4CCOC[C@@H]4C)nc(N4CCOC[C@@H]4C)nc3n2)cc1CO (0.833333 µM),-0.0692,105% (inactive)
CS[C@H]1SC[C@H]2C(=O)N(C)[C@@H](C(C)C)C(=O)OC[C@@H](NC(=O)c3cnc4ccccc4n3)C(=O)N[C@@H](C)C(=O)N(C)[C@@H]1C(=O)N(C)[C@@H](C(C)C)C(=O)OC[C@@H](NC(=O)c1cnc3ccccc3n1)C(=O)N[C@@H](C)C(=O)N2C [echinomycin] (0.833333 µM),-0.0512,96% (inactive)
